# Laboratory results as given in PubChem BioAssay (NCATS).
# A number with no mark means an inactive call. Records with an inconclusive call do not appear. Where a call stands in place of a potency, no number is given. Activity calls are given as the source filed them. Unless noted, calls come from the whole dose curve; as a rule, active = well fitted curve in the direction sought with a large enough effect; inconclusive = small, poorly fitted or top-dose-only effect, or another doubt; inactive = no such curve, though single readings can be large; an effect the other way counts as inactive or inconclusive.
# Columns and labels:
# [1] = P-glycoprotein substrates identified in KB-8-5-11 adenocarcinoma cell line, qHTS therapeutic library screen (AID 1346987); note: nearly all actives have a fitted effect of over 65% in size
# Method in brief: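 KB-8-5-11: colchicine-selected sub-line of KB-3-1 over-expressing P-gp; assay medium lacked colchicine. 72 h drug exposure at 37 degree C, CellTiter-Glo.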
# [2] = test system: Zika virus NS2B-NS3 protease (linked construct); assay: Confirmatory screen NINDS AMC qHTS for Zika virus inhibitors (AID 1347152); note: nearly all actives have a fitted effect of over 70% in size; note: potency is the fitted concentration of half-maximal effect
# Method in brief: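 Concentration-response confirmation used the NINDS linked protease (NS2B hydrophilic domain joined to NS3 protease domain), 1 nM, with a 15-min compound preincubation. Substrate, Nle-KRR-AMC at 10 microM, was read by UV fluorescence before and after 15 min.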
# [3] = target: Peroxisome proliferator-activated receptor alpha (Homo sapiens) (UniProt Q07869); assay: qHTS assay for small molecule agonists of the peroxisome proliferator-activated receptor alpha (PPARalpha) signaling pathway (AID 651778); settings: PathHunter PPARalpha complementation, chemiluminescence, 6 h; hits give high values
# Chain of Peroxisome proliferator-activated receptor alpha (Homo sapiens) (Q07869 whole entry, looked up, the tested form may be a part): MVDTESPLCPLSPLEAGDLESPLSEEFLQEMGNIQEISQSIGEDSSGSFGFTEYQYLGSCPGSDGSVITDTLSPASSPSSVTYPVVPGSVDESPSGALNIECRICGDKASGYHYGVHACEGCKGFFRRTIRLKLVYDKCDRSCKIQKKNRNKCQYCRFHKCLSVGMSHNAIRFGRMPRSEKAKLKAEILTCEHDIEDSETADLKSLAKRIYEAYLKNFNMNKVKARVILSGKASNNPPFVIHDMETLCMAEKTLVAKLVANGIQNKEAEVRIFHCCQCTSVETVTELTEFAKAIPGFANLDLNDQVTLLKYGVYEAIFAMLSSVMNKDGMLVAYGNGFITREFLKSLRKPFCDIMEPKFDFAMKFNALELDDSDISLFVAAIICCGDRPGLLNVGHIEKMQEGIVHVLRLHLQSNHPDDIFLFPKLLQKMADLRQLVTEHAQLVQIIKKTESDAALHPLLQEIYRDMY
# Method in brief: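 Enzyme-fragment complementation assay in which ligand-bound PPARalpha translocates and forms an active enzyme that generates chemiluminescence. Cells were plated overnight, exposed to compound for 6 hr at 37 C, and then given detection reagent for 60 min at room temperature.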
# [4] = qHTS assay for small molecule agonists of the antioxidant response element (ARE) signaling pathway measured by Nrf2-dependant transcriptional activity - cell viability counter screen (AID 720653; active = well fitted curve in the direction sought with a large enough effect in the repeat runs; an effect the other way counts as inactive or inconclusive); settings: ARE-bla HepG2 viability, CellTiter-Glo ATP luminescence, 16 h; hits give low values
# Method in brief: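 ARE-bla HepG2 cells treated with compounds for 16 h at 37C; this counter screen measures viability as intracellular ATP by CellTiter-Glo luminescence after 30 min at room temperature.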
# [5] = qHTS assay for cell viability of HEK293 cells (AID 743288); settings: ATP luminescence (CellTiter-Glo), 18 h, hits give low values; note: nearly all actives have a fitted effect of over 50% in size
# Method in brief: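 Luminescent ATP quantitation served as the viability read-out. Cells (parental HEK293, 2,000/well) received compounds after at least 5 h at 37 C and were exposed for 18 h before a 30 min room-temperature reagent step.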
# [6] = qHTS assay for cell viability of the p53RE-bla HCT-116 cell line (AID 743292); note: nearly all actives have a fitted effect of over 55% in size
# Method in brief: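 Viability of compound-treated p53RE-bla HCT-116 cells is taken from ATP-dependent luciferase luminescence. Treatment lasts 16 h at 37 C after a 5 h settling period; detection follows 30 min at room temperature.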
structure (smiles),measurement,setting,value
CC(=O)OC1CC(C(C)(C)O)OC2CCC3(C)OC4=C(C(=O)C=C5C(C)C(OC(C)=O)C6(C)C(C)OC546)C(O)C3C12C (centres undefined),Potency,[1],inactive
CC1C(O)C(O)C2C(C(=O)OCCc3ccc(O)cc3)=COC(O[C@@H]3O[C@H](CO)[C@@H](O)[C@H](O)[C@H]3O)C12 (some centres undefined),Potency,[1],inactive
same,Potency,[2],inactive
O=C(O)C1(c2ccc(-c3ccc(Cl)c(Cl)c3)c(F)c2)CC1,Potency,[1],inactive
same,Potency,[2],44.1 µM (active)
CNc1nc(Cc2ccccc2)nc2c1CCNC[C@@H]2C,Potency,[1],inactive
CC(=O)OC(C)C(C)(O)C(=O)O[C@@H]1CC[C@]2(C)CC(=O)C(=C(C)C)C[C@H]2[C@]1(C)OC(C)=O (some centres undefined),Potency,[1],inactive
COc1cc(/C=C/c2ccccc2)c(C(=O)O)c(O)c1CC=C(C)C,Potency,[1],inactive
same,Potency,[2],34.3 µM (active)
CC(=O)O[C@@H]1[C@H](O[C@@H]2OC[C@](O)(CO)[C@H]2O)[C@@H](O[C@@H]2O[C@@H](C)[C@H](O)[C@@H](O[C@@H]3O[C@H](CO)[C@@H](O)[C@H](O)[C@H]3O)[C@H]2O)[C@H](OC(=O)[C@]23CCC(C)(C)C[C@H]2C2=CCC4[C@@]5(C)C[C@H](O)[C@H](O[C@@H]6O[C@H](C(=O)O)[C@@H](O)[C@H](O)[C@H]6O)[C@@](C)(C(=O)O)C5CC[C@@]4(C)[C@]2(C)CC3)O[C@@H]1C (some centres undefined),outcome,[1],inactive [at 9.29 µM]
C/C1=C\CC[C@]2(C)O[C@H]2C(=O)c2c(C)coc2C1,Potency,[1],inactive
C[C@@H]1[C@H]2[C@H](O[C@@H]3O[C@H](CO)[C@@H](O)[C@H](O)[C@H]3O)OC=C(C(=O)O)[C@H]2C[C@@H]1OC(=O)/C=C/c1ccc(O)cc1,Potency,[1],inactive
COc1cc(C)c(C(=O)OC2C(C)OC(OC3CCC(C)C4C3C=C(C)C3/C(C)=C\CC/C(C)=C/C5(C)C=C(C(=O)O)C(C)CC56OC(=O)/C(=C(\O)C34C)C6=O)C(O)C2O)c(OC)c1 (centres undefined),Potency,[2],9.37 µM (active)
CCOc1ccc(-c2cc(NC(=O)c3c(F)cccc3F)c(C(=O)O)s2)cc1,Potency,[2],17.5 µM (active)
Cn1c2ccc(NC(=O)c3ccccc3)cc2c(=O)n2nc(C(=O)O)cc12,Potency,[1],inactive
O=C1NC(=O)/C(=C/c2cccc(C(F)(F)F)c2)S1,Potency,[1],inactive
same,Potency,[2],17.5 µM (active)
O=C(/C=C/C=C/c1ccc2c(c1)OCO2)N1CCCCC1,max response,[3],-0.461%
same,max response,[4],3.3%
same,max response,[5],-12.5%
same,outcome,[6],inactive
same,Potency,[1],inactive
COc1cc(Nc2ccc([N+](=O)[O-])cc2C(=O)O)cc2ccccc12,Potency,[1],inactive
same,Potency,[2],15.6 µM (active)
C/C=C/C=C/C=C/C(=O)O[C@@H]1[C@@H](OC)C2=C(C(=O)N(C(CCC(=O)O)C(=O)O)C2)[C@@]2(C)CCCC(C)(C)[C@H]12 (some centres undefined),Potency,[1],inactive
same,Potency,[2],24.2 µM (active)
OC[C@@]1(O)CO[C@@H](OC[C@H]2O[C@@H](Oc3ccccc3)[C@H](O)[C@@H](O)[C@@H]2O)[C@@H]1O,Potency,[1],inactive
COC(=O)C(CC1(OC(=O)C(C)C)c2ccccc2N2C(=O)C(C)(C)N(O)C21)n1cnc2ccccc2c1=O (centres undefined),Potency,[1],inactive
COc1cc2c(c(O)c1OC/C=C(\C)CC/C=C(/C)CCC=C(C)C)CN(C(CCC(=O)O)C(=O)O)C2=O (centres undefined),Potency,[1],inactive
same,Potency,[2],27.1 µM (active)
Cc1ccc2[nH]c(=O)c(C3=NN(C(=O)CCC(=O)O)C(c4ccc(Br)cc4)C3)c(-c3ccccc3)c2c1 (centres undefined),Potency,[1],inactive
same,Potency,[2],44.1 µM (active)
C=CC1(C)C=C2CC[C@H]3[C@@](C)(C(=O)O)CCC[C@]3(C)C2CC1 (some centres undefined),Potency,[1],inactive
COc1cc2c(cc1O)C(c1ccc(O)cc1)C(C)C(C)C2 (centres undefined),Potency,[1],inactive
CC1=C2C[C@H]3OC(=O)[C@H](O)[C@@]4(O)[C@@H](C)[C@@H](O)[C@H](O)C([C@@]2(C)[C@H](O)[C@@H](O)C1)[C@@]34C (some centres undefined),Potency,[1],inactive
C/C(=C\CCC(C)CCO)C(=O)OC[C@H]1O[C@@H](O[C@@H]2OC=C(C(=O)O)[C@H]3CC[C@](C)(O)[C@@H]23)C(O)[C@@H](O)C1O (some centres undefined),Potency,[1],inactive
same,Potency,[2],13.6 µM (active)
C=C1C2CCC3C(CCC4[C@@]3(C)CCC[C@@]4(C)C(=O)O)(C2)[C@@H]1OC(=O)/C(C)=C\C (some centres undefined),Potency,[1],inactive
same,Potency,[2],21.5 µM (active)
